In PubChem BioAssay AID743287 (Broad Institute, 2014):
The whole screen tested about 370,000 compounds, of which about 2,300 (0.62%) were called active. Only a selection was taken, and actives are over-represented in it overall. Values without a mark were called inactive.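 Rule for the calls: active = lowest replicate activation of at least 40%, so every replicate reaches that level; inactive = the rest.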

experiment: primary screen for activators of insulin secretion dependent on glucose, INS-1E cells, GLuc reporter luminescence (AID 743287); conditions: INS-1E GLuc reporter insulin secretion, 2-3 h, at 16.6 µM, stronger effect = higher value;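 note: 0% = median of neutral control wells and 100% = median of IBMX positive control wells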

| SMILES | activation |
| --- | --- |
| O=C(O)CCCN1C(=O)c2ccccc2Sc2ncccc21 | 3.02% |
| COc1ccc(-c2cc(C(=O)N(C)Cc3ccc(OC)c(OC)c3OC)c3ccccc3n2)cc1OC | 62.1% (active) |
| COC(=O)C1=C(C)N(Cc2cccc(C(F)(F)F)c2)C(=NCc2ccccc2)NC1c1ccccc1C(F)(F)F (stereo unspecified) | 198% (active) |
| CC(C)NC(=O)Nc1ccc2c(c1)CC(=O)N(C)C[C@@H](C)[C@@H](CN(C)C(=O)OC(C)(C)C)O2 | 9.38% |
| COc1ccc2c3c([nH]c2c1)[C@H](CO)N(Cc1nccs1)CC31CCN(Cc2ccncc2)CC1 | 3% |
| CC(C)(C)c1ccc(S(=O)(=O)NC(=O)C2(C)CCN2C(=O)CC2CC2)cc1 (stereo unspecified) | 7.26% |
| COc1ccc(CN2CCCCC2C)cc1OC (stereo unspecified) | 11.6% |
| COc1cccc(C(=O)OCc2cc(=O)oc3c(C)c(C)ccc23)c1OC | 8.16% |
| CSc1ccccc1C(=O)NCc1ccccc1 | -6.59% |
| O=C(CN(CC1CCCO1)C(=O)CNS(=O)(=O)c1ccccc1)NCc1ccccc1 (stereo unspecified) | 1.79% |
| COc1ccc(NC(=O)CN(C)S(=O)(=O)c2ccccc2)cc1OC | 8.5% |
| C[C@@H]1CN([C@@H](C)CO)S(=O)(=O)c2ccc(-c3ccncc3)cc2O[C@@H]1CN(C)C(=O)C1CCC1 | 7.69% |
| C[C@H](CO)N1C[C@H](C)[C@@H](CN(C)CC2CC2)OCCCC[C@H](C)Oc2ccc(NC(=O)Cc3ccccc3)cc2C1=O | 7.71% |
| Cc1cc(NC(C)C)n2c(nc3ccccc32)c1C#N | 4.84% |
| COCC#Cc1cnc2c(c1)C(=O)N([C@H](C)CO)C[C@H](C)[C@H](CN(C)C(=O)Cc1cccnc1)O2 | 27.8% |
| CC=Cc1ccc2n(c1=O)C[C@H]1[C@H](CO)[C@@H](C(=O)NC3CCCC3)[C@@H]2N1C(=O)c1cnccn1 (mixture of isomers) | 3.54% |
| O=C(CN1CCCCCC1)Nc1ccc(Br)cc1[N+](=O)[O-] | 7% |
| COc1ccc(-c2c(NC(=O)c3ccco3)oc3ccc(Cl)cc3c2=O)cc1 | 106% (active) |
| CC1CN(C(=S)Nc2ccc(Br)cc2Cl)CC(C)O1 (stereo unspecified) | -10.5% |
| C[C@@H]1CN([C@@H](C)CO)C(=O)c2cccc(NC(=O)C3CC3)c2O[C@@H]1CN(C)C | 21.1% |
| CC1CC(=S)Nc2ccccc2N1Cc1ccccc1 (stereo unspecified) | -14.5% |
| C/C=C/c1ccc(C2[C@H]3CNC[C@@H]2N3CC2CCOCC2)cc1 (stereo partly specified) | 8.12% |
| Cc1c(C(=O)N(C)CCc2cnn(C)c2)oc2c(F)cccc12 | 44.6% (active) |
| Cc1ccc(S(=O)(=O)N(C)C[C@@H]2Oc3ccc(NC(=O)Nc4ccc(F)cc4)cc3C(=O)N([C@H](C)CO)C[C@@H]2C)cc1 | -24.3% |
| COc1cccc(-n2nc(C(=O)N3CCN(Cc4ccccc4)CC3)c3ccccc3c2=O)c1 | -2.64% |
| CCOc1ccc(C(C)NC(=O)CN2C(=O)NC3(CCCCC3)C2=O)cc1OCC (stereo unspecified) | 5.62% |

| SMILES | activation |
| --- | --- |
| COc1ccc(CN(C)C[C@H]2OCCCC[C@H](C)Oc3ccc(NS(=O)(=O)c4ccc(C)cc4)cc3C(=O)N([C@@H](C)CO)C[C@H]2C)cc1 | -29.4% |
| CCOC(=O)C1(Cc2cccc(OC)c2)CCCN(S(=O)(=O)c2cccnc2)C1 (stereo unspecified) | -3.61% |
| CCCCCN1CC(O)=C(c2nc(-c3ccc(Cl)cc3)cs2)C1=N | 35.7% |
| COCC(=O)N1CCC2(CC1)CN(C(=O)Nc1ccccc1F)[C@@H](CO)c1c2c2ccc(OC)cc2n1C | -10.5% |
| O=C(COC(=O)c1ncc(Cl)c(Cl)c1Cl)NC1CCS(=O)(=O)C1 (stereo unspecified) | 53.1% (active) |
| Nc1nc2c(Br)ccc(Br)c2cc1C(=O)NCCc1ccccc1 | 41.1% (active) |
| Cc1ccc(/C=N/NC(=O)COc2ccccc2-c2ccccc2)cc1 | 267% (active) |
| C=CCSc1nc(N)cc(=O)[nH]1 | 18% |
| CCC(=O)N1C[C@@H](C)[C@H](OC)CN(C)C(=O)c2ccc(NC(=O)C3CCOCC3)cc2OC[C@@H]1C | 8.65% |
| COc1ccc(-c2ccccc2C2Cc3nnccc3CN2C(=O)Nc2ccccc2)cc1 (stereo unspecified) | 60.4% (active) |
| COCC(=O)Nc1ccc2c(c1)OC[C@@H](C)N(Cc1ccccc1C(=O)O)C[C@@H](C)[C@H](OC)CN(C)C2=O | 4.87% |
| CO[C@H]1CN(C)C(=O)c2ccc(NC(=O)C3CCCC3)cc2OC[C@H](C)N(C(=O)CC2CC2)C[C@@H]1C | 8.95% |
| CCC1OC(C2CC2)CC2=C1C(=O)OC(C)(C)O2 (stereo unspecified) | 44.5% (active) |
| O=C(Nc1ccc(C(F)(F)F)cc1)N[C@@H]1CC[C@H](CC(=O)N2CCCCC2)O[C@H]1CO | -5.98% |
| COC(=O)C1=C(C)N(Cc2cccc(C(F)(F)F)c2)C(=NCc2ccccc2)NC1c1ccc(Cl)cc1 (stereo unspecified) | 160% (active) |
| COc1ccc(CCNC(=O)CCC(=O)NC2CCCCC2)cc1OC | -1.71% |
| COC(=O)CSc1nc2ccccc2c(=O)n1Cc1ccccc1 | 50% (active) |
| O=C(CC1CC1)N1[C@@H](CO)[C@H](c2ccccc2)C12CN(Cc1cccnc1)C2 | 2.36% |
| C[C@H](CO)N1C[C@H](C)[C@@H](CN(C)C(=O)Cc2ccncc2)Oc2ncc(C#CCN(C)C)cc2C1=O | 36.3% |
| COC(=O)C[C@H]1C=C[C@H](NC(=O)Nc2ccc(C(F)(F)F)cc2)[C@@H](CO)O1 | 15.4% |
| Oc1c(Br)cc(/C=N/NC(=S)NCC2CCCO2)cc1Br (stereo unspecified) | -34.5% |
| O=C(COc1ccc(-c2ccccc2)cc1)NN=C1CCCC1 | 11% |
| O=C(O)CCCN1C(=O)C2C3c4ccccc4C(c4ccccc43)[C@@H]2C1=O (stereo partly specified) | 45.1% (active) |
| C[C@@H]1CN([C@H](C)CO)C(=O)c2cccc(NC(=O)Nc3ccc4c(c3)OCO4)c2O[C@H]1CN(C)C(=O)Nc1ccc(F)cc1 | -11.4% |
| COCCNC(=S)N(CCc1c(C)[nH]c2ccc(C)cc12)Cc1cccnc1 | -2.95% |
| Cc1ccc(S(=O)(=O)CCC(=O)OCc2ccccc2)cc1 | -1.88% |

| SMILES | activation |
| --- | --- |
| Cc1ccc(S(=O)(=O)N(C)C[C@H]2Oc3c(NS(=O)(=O)c4ccc(Cl)cc4)cccc3C(=O)N([C@H](C)CO)C[C@@H]2C)cc1 | 11.6% |
| O=C(C[C@H]1CC[C@H](NC(=O)CCN2CCCCC2)[C@@H](CO)O1)Nc1ccccc1 | 33.8% |
| C[C@@H]1CN([C@@H](C)CO)C(=O)c2cc(/C=C/c3ccccc3)cnc2O[C@H]1CN(C)C(=O)C1CCC1 | -16.6% |
| COc1ccc2c3c([nH]c2c1)[C@@H](CO)N(Cc1ccc2c(c1)OCO2)CC31CN(C(=O)Nc2c(C)noc2C)C1 | 8.95% |
| COc1ccc(CN(C)C[C@H]2Oc3ccc(NS(=O)(=O)c4c(C)noc4C)cc3CC(=O)N([C@H](C)CO)C[C@H]2C)cc1 | 6.22% |
| C/C=C/c1ccc2c(c1)O[C@@H](CN(C)C(=O)c1ccncc1)[C@@H](C)CN([C@H](C)CO)S2(=O)=O | 9.46% |
| C[C@@H]1CN([C@H](C)CO)C(=O)c2cccc(NC(=O)CCCCCC(=O)Nc3ccccc3N)c2O[C@H]1CN(C)Cc1ccc(Oc2ccccc2)cc1 | -51.6% |
| O=C(COc1ccccc1O)NC1CCCC1 | 11.6% |
| C[C@@H]1CCCCO[C@H](CN(C)C(=O)Cc2ccccc2)[C@H](C)CN([C@@H](C)CO)C(=O)c2cc(NS(=O)(=O)c3ccc(F)cc3)ccc2O1 | -21.1% |
| CCOC(=O)c1cc(-c2ccc(Cl)s2)nc2c1c(C)nn2C | 60% (active) |
| C[C@H](CO)N1C[C@H](C)[C@H](CN(C)S(C)(=O)=O)Oc2ncc(C#CCN(C)C)cc2C1=O | 18.2% |
| COc1ccc(CN(C)C[C@H]2Oc3c(NC(=O)c4cnccn4)cccc3C(=O)N([C@H](C)CO)C[C@@H]2C)cc1 | 3% |
| O=C(C[C@@H]1CC[C@@H](NC(=O)C2CC2)[C@@H](CO)O1)NCc1ccccc1Cl | -6.27% |
| CCCC#Cc1ccc([C@H]2[C@H]3CN(C(=O)Nc4cccc(F)c4)CC(=O)N3[C@H]2CO)cc1 | -20.8% |
| Cc1ccc(NC(=O)C2CCN(S(=O)(=O)c3ccc4c(c3)NC(=O)CO4)CC2)cc1C | -23% |
| O=C(c1ccc(F)cc1)N1CC(=O)N2[C@@H](CO)[C@@H](c3ccc(C#Cc4ccc(F)cc4)cc3)[C@@H]2C1 | -24.9% |
| Cc1cc(Br)ccc1NC(=S)NC1CCCC1 | 46.8% (active) |
| O=C(Nc1ccccc1F)N[C@H]1C=C[C@H](CC(=O)N2CCCCC2)O[C@H]1CO | -5.96% |
| c1ccc(CCN2CN=C(Nc3nc4ccccc4o3)NC2)cc1 | -24.2% |
| C[C@H](NC(=O)[C@@H]1[C@@H](CO)[C@@H]2Cn3c(ccc(-c4cccc(F)c4)c3=O)[C@@H]2N1C)c1ccccc1 | -1.52% |
| Cc1ccccc1C(=O)NC(=S)NC1CC1 | -11.6% |
| COc1ccc(Cl)cc1NC(=O)CN(C)CC(=O)Nc1ccc2c(c1)OCO2 | -15.8% |
| O=c1c2ccccc2ncn1CCc1ccncc1 | 2.05% |
| O=C(CN1CCSCC1)N/N=C/c1ccc(F)cc1 | -0.738% |
